PAFAH1B3 inh = PAFAH1B3 enzyme inhibitors, primary screen, biochemical, fluorescence polarization, human; Platelet-activating factor acetylhydrolase IB subunit alpha1 (Homo sapiens), Q15102; 340,000 compounds, 0.28% hits; recombinant PAFAH1B3, FP-rhodamine probe; inhibition, % at 3.39 µM; AID 492972, 2010;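 active = inhibition above the screen-wide average of all tested compounds plus 3 SD, cut at about 25% in these data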
PAFAH1B2 inh = PAFAH1B2 enzyme inhibitors, primary screen, biochemical, fluorescence polarization, human | Platelet-activating factor acetylhydrolase IB subunit alpha2 (Homo sapiens), P68402 | recombinant PAFAH1B2, FP-rhodamine activity probe | inhibition, % at 3.39 µM | 340,000 compounds, 1.2% hits | AID 492953, 2010;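 active = inhibition above the mean of all tested compounds plus 3 SD, cut at about 24% in these data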
Fam108B counter = mouse Fam108B serine hydrolase inhibitors, primary screen, counter-screen for RBBP9 inhibitor project, biochemical, fluorescence polarization. recombinant Fam108B, FP-Rh probe fluorescence polarization. inhibition, % at 9.51 µM. 300,000 compounds, 0.33% hits;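 active = inhibition above the screen mean inhibition plus 3 SD, computed separately per campaign, cut at about 18% in these data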;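 also: inhibitors lower polarization as less probe binds the enzyme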
PME-1 inh = PME-1 inhibitors via competitive probe labeling, primary screen, biochemical, fluorescence polarization, FP-Rh probe, HTS | AID 2130, 2009 | 320,000 compounds, 0.53% hits | inhibition, % at 5.9 µM | recombinant PME-1;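 active = inhibition above the campaign mean of all compounds plus 3 SD, cut at about 26% in these data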;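 also: competitive labeling of PME-1 active site by serine hydrolase directed probe; inhibitors block probe labeling so polarization falls and inhibition rises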
pPAFAH inh = pPAFAH enzyme inhibitors, primary screen, biochemical, fluorescence polarization, human. Platelet-activating factor acetylhydrolase (Homo sapiens), Q13093. recombinant pPAFAH, FP-rhodamine probe fluorescence polarization. AID 463082, 2010. inhibition, % at 3.39 µM. 330,000 compounds, 1.5% hits;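 active = inhibition above the mean inhibition across the screen plus 3 SD, cut at about 25% in these data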;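 also: inhibitors block binding of the rhodamine activity-based probe so polarization drops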
Target sequence (Q13093 whole entry, looked up): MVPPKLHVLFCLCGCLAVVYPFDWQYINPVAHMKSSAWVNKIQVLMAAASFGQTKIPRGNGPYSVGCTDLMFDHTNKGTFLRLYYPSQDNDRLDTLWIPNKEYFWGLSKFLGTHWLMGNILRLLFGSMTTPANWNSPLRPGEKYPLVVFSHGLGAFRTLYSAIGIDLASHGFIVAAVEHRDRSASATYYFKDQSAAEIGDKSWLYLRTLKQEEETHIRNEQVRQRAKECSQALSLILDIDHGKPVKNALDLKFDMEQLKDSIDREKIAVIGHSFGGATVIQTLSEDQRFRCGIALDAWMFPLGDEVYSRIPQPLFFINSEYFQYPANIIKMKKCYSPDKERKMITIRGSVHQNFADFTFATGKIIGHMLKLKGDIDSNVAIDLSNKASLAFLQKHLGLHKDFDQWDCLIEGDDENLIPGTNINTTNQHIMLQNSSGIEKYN
PAFAH2 FP inh = PAFAH2 enzyme inhibitors, primary screen, biochemical, fluorescence polarization, human; 340,000 compounds, 0.99% hits; recombinant PAFAH2, FP-rhodamine activity probe; inhibition, % at 3.39 µM;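 active = inhibition above the mean over all tested compounds plus 3 SD, cut at about 30% in these data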;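 also: inhibitors block probe labeling of enzyme so polarization drops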
A number is an active result; n = inactive; x = no result shown. Rows were chosen to be rich in hits. Some 2.8% of all compounds tested hit in one or more screens of this group.

SMILES	PAFAH1B3 inh	PAFAH1B2 inh	Fam108B counter	PME-1 inh	pPAFAH inh	PAFAH2 FP inh
O=C(Nc1ccc(OC(F)F)cc1)c1cc[n+]([O-])cc1	n	n	n	n	n	n
C[C@H](CO)N1C[C@H](C)[C@@H](CN(C)C(=O)Nc2ccc(C(F)(F)F)cc2)Oc2c(NC(=O)CCC(F)(F)F)cccc2C1=O	n	28	x	x	n	n
O=C(COC(=O)c1cc[n+]([O-])cc1)Nc1cccc(F)c1	n	n	x	x	n	n
CSCCC(NC(=O)c1ccccc1Cl)C(=O)N(C)CC(=O)Nc1ccc(N2CCOCC2)cc1 (stereo not drawn)	n	n	n	n	29	n
O=C(Nc1cc(S(=O)(=O)N2CCCCC2)ccc1Cl)c1ccccc1NS(=O)(=O)c1ccc(F)cc1	n	30	n	n	n	n
O=C(Nc1ccc2nc(-c3ccco3)c(-c3ccco3)nc2c1)N1CCCCCC1	x	x	40.4	n	68.8	x
CC(NS(=O)(=O)c1ccc(Br)cc1)C(N)=O (stereo not drawn)	n	n	n	n	n	n
O=C(c1ccc2ccccc2n1)N1CCN(S(=O)(=O)c2ccc(Cl)cc2)CC1	n	28	x	x	n	n
CC1(OC(=O)c2ccco2)C(=O)C=C2C=C(c3ccc(C#N)cc3)OC=C2C1=O (stereo not drawn)	x	x	n	n	52	x
CSCC[C@H](NC(=O)N1C[C@H]2C[C@@H](C1)c1cccc(=O)n1C2)C(=O)Nc1ccc(NC(C)=O)cc1	n	n	n	n	n	n
O=C(N/N=C/c1ccc2cccc(OCc3ccccc3)c2n1)c1ccc(Cl)cc1	n	n	n	n	n	n
O=C(Nc1cc([N+](=O)[O-])ccc1O)c1cccc(C(=O)Nc2cc([N+](=O)[O-])ccc2O)c1	34	n	n	n	n	33
O=C1/C(=C\c2ccco2)SC(=S)N1c1ccccc1	n	n	n	n	29	n
COc1ccc(NC(=O)C2CCC(=O)N2S(=O)(=O)c2ccc(C)cc2)cc1Cl (stereo not drawn)	n	n	n	n	n	n
CCCCc1n[nH]c(=S)n1Cc1ccc(Cl)cc1	n	26.7	n	n	n	n
CCOc1ccc(S(=O)(=O)NC(C)C(=O)NCc2ccc3c(c2)OCO3)cc1 (stereo not drawn)	n	n	n	n	n	n
COc1cccc(NC(=O)COC(=O)c2ccc(C)c(S(=O)(=O)N3CCCCC3)c2)c1	n	n	x	n	n	n
Cc1ccc(S(=O)(=O)N2[C@@H](c3ccc(F)cc3)C(C(=O)O)=CC[C@H]2c2cccs2)cc1	n	30	n	n	n	n
Cn1ncn2c(=O)c3c(nc12)-c1ccccc1CC31CCCC1	n	n	n	n	n	n
COc1ccc(C(=O)N2CCN(C)C(=O)[C@@H]2C)cc1OC1CCN(C(C)C)CC1	n	n	n	n	n	n
CC1(C(=O)NCc2ccc(F)cc2)Oc2ccccc2NC1=O (stereo not drawn)	n	30	n	n	n	n
O=c1c2cc(NC(=S)N3CCCCC3)ccc2nc2n1CCCCC2	n	n	n	n	n	n
CC1(OC(=O)c2ccc(Cl)nc2)C(=O)C=C2C=C(c3ccc(C#N)cc3)OC=C2C1=O (stereo not drawn)	x	x	n	n	42	x
COc1ccccc1CNC(=O)COC(=O)Cc1ccc(Cl)cc1	n	n	n	n	27	n
CC(=O)C[C@H](O)CC(=O)[C@H]1OC(=O)CCCCCCCCc2ccccc21	n	37	x	x	n	n
SMILES	PAFAH1B3 inh	PAFAH1B2 inh	Fam108B counter	PME-1 inh	pPAFAH inh	PAFAH2 FP inh
C=CCNC(=O)NC(=O)COC(=O)/C(C#N)=C/c1cc(C)n(CCC(C)C)c1C	n	n	n	n	n	n
CC(C)C(NC(=O)c1ccc(C(C)(C)C)cc1)C(=O)NCc1ccccn1 (stereo not drawn)	n	n	x	n	n	n
O=C(NCc1ccccc1)C12CC3CC(CC(C3)C1)C2	n	n	n	n	n	n
COC(=O)c1c(NC(=O)C2C3CCC(O3)C2C(=O)O)sc2c1CCCCCC2 (stereo not drawn)	n	50	n	n	n	n
N#C/C(=N\Nc1ccccc1F)c1nc(-c2ccccc2)cs1	n	n	n	n	n	n
CC(C)=CCC/C(C)=C/CNC(=O)C[C@H]1C[C@H](C(=O)N2CCOCC2)[C@@]2(C)c3[nH]c4cc(-c5ccco5)ccc4c3CCN2C1=O	n	n	x	x	25	n
COc1ccc(CCN(C)C(=O)c2ccc(S(=O)(=O)Nc3ccccc3F)cc2)cc1OC	n	n	n	n	n	n
COC/C=C/C1=CC2=CC(=O)C(C)(OC(=O)c3ccco3)C(=O)C2=CO1 (stereo not drawn)	x	x	n	n	53	x
CC(CN1c2ccccc2Sc2ccccc21)N(C)C (stereo not drawn)	n	n	n	n	n	n
O=C(COC(=O)c1ccc(Cl)nc1)NC1CCCc2ccccc21 (stereo not drawn)	n	n	x	x	n	n
COc1cc(C(=O)NC(C)c2ccccc2)ccc1OCC(=O)N1CCOCC1 (stereo not drawn)	n	n	x	n	n	n
O=C(CN1CCCc2ccccc21)Nc1cc(S(=O)(=O)N2CCCC2)ccc1Cl	n	n	x	73	n	n
Cc1ccc(S(=O)(=O)NCC(=O)OCCOc2ccc(Br)cc2)cc1	n	30.0	x	x	n	n
NC(=O)NC(=O)COC(=O)c1cccc(NS(=O)(=O)/C=C/c2ccccc2)c1	n	n	n	n	n	n
CCOc1cc(C(=O)OCC(=O)c2c(C)[nH]c3ccccc23)ccc1OCC(=O)N1CCOCC1	n	n	n	n	n	n
O=S(=O)(Nc1ncccn1)c1ccc(NC(=S)NCCc2ccc(Cl)cc2)cc1	n	44	n	n	n	n
Cc1cccc(-c2nnc(-c3cccc4ccccc34)o2)c1	n	n	x	x	x	n
O=Nc1c(O)[nH]c2ccc(Cl)c(Cl)c12	43	28	x	x	x	31
CCCCCCCN1CCN=C1Nc1ccccc1	n	n	n	n	n	n
O=C(CCc1nnc2ccc(NCc3ccccc3Cl)nn12)NC1CCCCC1	n	n	n	n	n	n
CCOc1ccc(N=Nc2ccc(O)c3ncccc23)cc1	n	n	x	x	x	n
NC1=C(Cl)C(=O)c2ccc(S(N)(=O)=O)cc2C1=O	69	25	x	x	x	48
COc1ccc(CCOC(=O)c2ccc(N)c([N+](=O)[O-])c2)cc1	n	n	n	n	n	n
CN(CC(=O)Nc1c(Cl)cccc1Cl)C(=O)C1=COCCO1	n	n	n	n	n	n
Cc1cc(C)n(CCNc2nc3nonc3nc2N2CCCCC2)n1	n	n	n	n	28	n
Cc1nc2cc3ccccc3cc2c(=O)[nH]1	n	n	n	n	27	n
CCOc1cc(CNCCSc2nnnn2C)cc(Br)c1OCc1ccccc1F	n	n	n	n	25.4	n
CN(Cc1ccccc1)C(=O)c1cccc(NC(=O)Cc2ccc(NC(=O)C3CCCN(C(=O)C4CCC4)C3)cc2)c1 (stereo not drawn)	n	n	x	x	x	n
COC(=O)N1C(=O)[C@](c2ccc(OC)cc2)(C(C)C)N1C(=O)OC	n	n	n	49	n	n

Screening results (PubChem)
